According to article PMC6451091, “NextPBM: a platform to study cell-specific transcription factor binding and cooperativity”:
Over roughly 3,700 sequences, “z-score” has its median near 4; the highest 2% begin near 8.4. For the sample, the highest values were picked, then their nearest neighbours and some sequences at random.

Key:
[1] = target: PU.1 (IVT) (UniProt P17947 1-270); assay: protein-binding microarray (PBM); 20 mM HEPES pH 7.9, 100 mM NaCl, 1 mM DTT, 0.2 mg/mL BSA, 0.02% Triton X-100, 2% milk, 0.4 mg/mL salmon testes DNA; 1 h; temperature not stated; high values mean tight binding; conditions: dsDNA, one strand shown
In short: (§1)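 Untagged full-length PU.1 was produced by coupled human in vitro transcription/translation and incubated for 1 h on custom double-stranded DNA microarrays in HEPES pH 7.9 containing 100 mM NaCl, 2% milk and salmon testes DNA. Each array carried 20-bp genomic sites and single-nucleotide variants, with 10 probes per site (5 per orientation). Bound protein was detected with anti-PU.1 followed by a fluorescent secondary antibody. Binding values are z-scores calculated from scanned fluorescence after linear-regression normalisation.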

[2] = target: PU.1 (IVT) (UniProt P17947 1-270); assay: as above; conditions: dsDNA, one strand shown; remark: listed apart in the source
In short: as §1

| Sequence | binding signal [1] [z-score] | binding signal [2] [z-score] |
| --- | --- | --- |
| GCCTAGCACTTTAAAGGGAAATACTGTGGGTGCTAGGTCTTGATTCGCTTGACGCTGCTG | 1.36 |  |
| GCCTAGCACAGAAACAGGAACTGAGGCCAGTGCTAGGTCTTGATTCGCTTGACGCTGCTG |  | 4.78 |
| GCCTAGCACGAAAACAGGAAGTCCGATAGGTGCTAGGTCTTGATTCGCTTGACGCTGCTG |  | 7.15 |
| GCCTAGCACTGGGAGAGGAAGTGATGAGCGTGCTAGGTCTTGATTCGCTTGACGCTGCTG | 4.01 |  |
| GCCTAGCACAAGCAGAGGAAGTGAGATTTGTGCTAGGTCTTGATTCGCTTGACGCTGCTG |  | 3.71 |
| GCCTAGCACCAAAAAGGGAAGTGGACGCTGTGCTAGGTCTTGATTCGCTTGACGCTGCTG |  | 6.7 |
| GCCTAGCACATCATCAGGAACTGAAACTGGTGCTAGGTCTTGATTCGCTTGACGCTGCTG |  | 1.18 |
| GCCTAGCACAAAGAGAGGAAGTCCCAAGAGTGCTAGGTCTTGATTCGCTTGACGCTGCTG | 3.78 |  |
| GCCTAGCACTCAAGAAGGAAGTGCCAAATGTGCTAGGTCTTGATTCGCTTGACGCTGCTG | 3.31 |  |
| GCCTAGCACAGAAAAAGGAACTGTGCCCCGTGCTAGGTCTTGATTCGCTTGACGCTGCTG |  | 3.05 |
| GCCTAGCACAGCAAGAGGAAGTCAAGTACGTGCTAGGTCTTGATTCGCTTGACGCTGCTG | 4.55 |  |
| GCCTAGCACAGAAAGAGGAAGTGACACTTGTGCTAGGTCTTGATTCGCTTGACGCTGCTG |  | 8.52 |
| GCCTAGCACTGAAAGAGGAAGTGTAACCAGTGCTAGGTCTTGATTCGCTTGACGCTGCTG |  | 7.2 |
| GCCTAGCACGAAAAGAGGAAGTGTAACCAGTGCTAGGTCTTGATTCGCTTGACGCTGCTG |  | 8.52 |
| GCCTAGCACAGGAAGAGGAAGTGACAGATGTGCTAGGTCTTGATTCGCTTGACGCTGCTG | 6.27 |  |
| GCCTAGCACGAAAAGAGGAAGTCAAACCAGTGCTAGGTCTTGATTCGCTTGACGCTGCTG |  | 8.22 |
| GCCTAGCACAGAAAGAGGAAGTCGAGGTGGTGCTAGGTCTTGATTCGCTTGACGCTGCTG |  | 7.74 |
| GCCTAGCACAGAAAGAGGAAGTTATGTGCGTGCTAGGTCTTGATTCGCTTGACGCTGCTG |  | 8.58 |
| GCCTAGCACAGAAAGAGGAAGAGCCTCAGGTGCTAGGTCTTGATTCGCTTGACGCTGCTG | 5.13 |  |
| GCCTAGCACAGAAAGAGGAAGTCTCTGCCGTGCTAGGTCTTGATTCGCTTGACGCTGCTG |  | 7.37 |

| Sequence | binding signal [1] [z-score] | binding signal [2] [z-score] |
| --- | --- | --- |
| GCCTAGCACAGAAAGAGGAAGAGAAACTTGTGCTAGGTCTTGATTCGCTTGACGCTGCTG | 4.63 |  |
| GCCTAGCACAGAAAGAGGAAGTTCCCGTCGTGCTAGGTCTTGATTCGCTTGACGCTGCTG |  | 8.56 |
| GCCTAGCACAGAAAGAGGAAATGACCTATGTGCTAGGTCTTGATTCGCTTGACGCTGCTG | 5.8 |  |
| GCCTAGCACACCAGGAGGAAGTGGTTGCAGTGCTAGGTCTTGATTCGCTTGACGCTGCTG | 4.06 |  |
| GCCTAGCACCGAAAGAGGAAGTGCAACCAGTGCTAGGTCTTGATTCGCTTGACGCTGCTG |  | 7.64 |
| GCCTAGCACGATAAGAGGAAGTGCTCTGTGTGCTAGGTCTTGATTCGCTTGACGCTGCTG | 6.52 |  |
| GCCTAGCACTTTAAAGGGAAATGAAACTGGTGCTAGGTCTTGATTCGCTTGACGCTGCTG |  | 1.39 |
| GCCTAGCACGAAAAGAGGAACAGCCTCTGGTGCTAGGTCTTGATTCGCTTGACGCTGCTG | 5.13 |  |
| GCCTAGCACGAAAGGGGGAAGTGACTAAGGTGCTAGGTCTTGATTCGCTTGACGCTGCTG | 5.51 |  |
| GCCTAGCACTCTCTGAGGAAGTGAAACTCGTGCTAGGTCTTGATTCGCTTGACGCTGCTG | 2.86 |  |
| GCCTAGCACAGAAAGAGGAAGTGCTGAGGGTGCTAGGTCTTGATTCGCTTGACGCTGCTG |  | 7.75 |
| GCCTAGCACAAAAAAAGGATATGAAAGTAGTGCTAGGTCTTGATTCGCTTGACGCTGCTG | 0.953 |  |
| GCCTAGCACAAAAAGAGGAACTGAATGTCGTGCTAGGTCTTGATTCGCTTGACGCTGCTG |  | 7.27 |
| GCCTAGCACGAAAGGAGGAAGTACTGTGGGTGCTAGGTCTTGATTCGCTTGACGCTGCTG |  | 6.78 |
| GCCTAGCACAGAAAGAGGAAGTGCCTCTTGTGCTAGGTCTTGATTCGCTTGACGCTGCTG |  | 8.4 |
| GCCTAGCACAGAAAGAGGAAGTGGAAGAGGTGCTAGGTCTTGATTCGCTTGACGCTGCTG |  | 8.16 |
| GCCTAGCACAGAAAGAGGAAGAGCTGCCAGTGCTAGGTCTTGATTCGCTTGACGCTGCTG | 4.1 |  |
| GCCTAGCACTCAAGGAGGAAGTGAGAGATGTGCTAGGTCTTGATTCGCTTGACGCTGCTG | 4.31 |  |
| GCCTAGCACGTTTTGAGGAACTGAAACTCGTGCTAGGTCTTGATTCGCTTGACGCTGCTG | 4.5 |  |
| GCCTAGCACCGAAAAGGGAAATACTGTGAGTGCTAGGTCTTGATTCGCTTGACGCTGCTG | 2.65 |  |
